Hits are enriched below; roughly 1.9% of the tested compounds scored in any of these assays.
FUS suppressor = qHTS for Suppressors of FUS Proteinopathy: Primary screen using FUS-linked yeast assay | S. cerevisiae FUS-expressing, growth rescue, OD600, 24 h | Potency, µM (doses to about 76.6 µM), most hits filed as activators | actives 0.24% (n = 390,000) | AID 1347120, 2019;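 further: potency means the concentration at half of the fitted maximal effect; plate controls were DMSO vehicle for no effect and reference control for full effect; nearly all actives have a fitted effect of over 55% in size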
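Quantitative HTS measuring growth restoration of FUS-toxic yeast. Galactose-induced cells (OD 0.005) were exposed 24hr at 30C to compounds at several concentrations, then absorbance at 600 nm was recorded.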
PTHR1 agonist = qHTS for PTHR1 Agonists: Primary Screen; Parathyroid hormone/parathyroid hormone-related peptide receptor (Homo sapiens), Q03431; HEK293 GP2 PTHR1 cells, GloSensor cAMP luminescence, 1 h; Potency, µM (titrated, usually from 115 µM), for inactives: at the top dose activation, most hits filed as activators; actives 0.075% (n = 410,000); AID 743266, 2014; further: potency means the concentration at half of the fitted maximal effect; nearly all actives have a fitted effect of over 55% in size
Target sequence (Q03431 whole entry, looked up): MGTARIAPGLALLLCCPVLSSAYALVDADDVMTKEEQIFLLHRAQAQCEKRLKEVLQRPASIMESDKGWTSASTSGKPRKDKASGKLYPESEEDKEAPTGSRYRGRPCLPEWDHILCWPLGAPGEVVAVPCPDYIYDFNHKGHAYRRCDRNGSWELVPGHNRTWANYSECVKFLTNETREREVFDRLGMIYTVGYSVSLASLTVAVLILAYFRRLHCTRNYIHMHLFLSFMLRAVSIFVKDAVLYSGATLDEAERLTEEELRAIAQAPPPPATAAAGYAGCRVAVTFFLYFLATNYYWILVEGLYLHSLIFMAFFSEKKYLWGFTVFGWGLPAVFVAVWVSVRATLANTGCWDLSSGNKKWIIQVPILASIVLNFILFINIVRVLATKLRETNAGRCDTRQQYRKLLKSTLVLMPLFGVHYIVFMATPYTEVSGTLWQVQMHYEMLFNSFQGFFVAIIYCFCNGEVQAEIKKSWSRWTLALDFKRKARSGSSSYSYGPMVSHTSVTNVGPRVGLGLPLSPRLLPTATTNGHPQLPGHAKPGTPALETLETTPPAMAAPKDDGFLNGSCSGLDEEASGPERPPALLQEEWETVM
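HEK-293-derived GP2 cells expressing PTHR1 and a GloSensor cAMP reporter, 3,000/well, plated overnight, given luciferin plus IBMX (each 0.5 mM as added) for 1 h at 37 °C, then compound for 1 h at 37 °C. Luminescence was read after 15 min at room temperature.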
TDP-43 yeast inh = qHTS of TDP-43 Inhibitors. TDP-43 expressing yeast growth rescue, BacTiter-Glo, 24 h. Potency, µM (titrated, usually from 46.1 µM), without a hit: top-dose growth rescue (activation), hits mostly activators. actives 1.8% (n = 410,000); further: potency means the concentration at half of the fitted maximal effect; % of control where 0% means no effect; nearly all actives have a fitted effect of over 50% in size
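Cell-based yeast growth screen: TDP-43 expression induced in galactose, inoculum OD600=0.02 after raffinose pregrowth to mid-log. Read-out BacTiter-Glo luminescence at 24 hr, 30 deg C; inhibition of toxicity seen as signal increase.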
LDHA inh = qHTS assay for inhibitors of human lactate dehydrogenase | L-lactate dehydrogenase A chain (Homo sapiens), P00338 | purified LDHA, NADH/diaphorase-resazurin fluorescence; stronger effect = lower value | activity change, % (values are at about 110 or 230 µM) | actives 0.15% (n = 480,000) | AID 1347041, 2019; in the data active means activity change below about -30%; inconclusive means mostly about -25% to -30%;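 further: plate controls were DMSO wells for no effect and wells without enzyme for full effect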
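Remaining NADH was detected by diaphorase (0.133 mg/mL) converting 37 µM resazurin to fluorescent resorufin, read at 0 and 20 minutes. The preceding 5-minute room-temperature reaction used 2 nM LDHA, 0.2 mM sodium pyruvate and 0.06 mM NADH at pH 7.4.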
aSyn rescue = qHTS of alpha-syn Inhibitors; Yeast expressing alpha-synuclein, growth rescue, BacTiter-Glo, 24 h; actives 0.14% (n = 370,000); Potency, µM (top dose mostly 46.1 µM), inactives show at the top dose growth rescue (activation), most hits filed as activators; further: potency means the concentration at half of the fitted maximal effect; % of control where 0% means no effect; nearly all actives have a fitted effect of over 65% in size
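Rescue of yeast growth: cells expressing toxic alpha-synuclein, induced in galactose at OD600 0.02, incubated with compound 24 h at 30 C. ATP luminescence quantified growth; inhibitors of toxicity appear as activators.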
Abeta rescue = qHTS for compounds that reverse cellular toxicity of Amyloid beta (A-beta) peptide in yeast: Primary Screen; Potency, µM (top dose mostly 46.1 µM), usual class: activators; yeast expressing A-beta42, growth rescue, OD600, 48 h; response scale: 0% DMSO, 100% iron-clioquinol control; actives 0.063% (n = 410,000); further: potency means the concentration at half of the fitted maximal effect; nearly all actives have a fitted effect of over 55% in size
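Yeast A-beta toxicity model in growth medium with pinned compounds, 48 h at 30 C; growth read as absorbance at 600 nm. Normalized to FeCl3/clioquinol equimolar mix (positive) and DMSO (negative).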
* hit, by the source's call; [ ] = another dose, or the depositor's remark. Unless noted, the call rests on the fitted dose curve; in most records, active means well fitted curve in the direction sought with a large enough effect; inconclusive means small, poorly fitted or top-dose-only effect, or another doubt; inactive means no such curve, though single readings can be large; an effect the other way counts as inactive or inconclusive.

How did CSc1ccc(C(c2c(O)c3ccccc3oc2=O)c2c(C)n(C)n(-c3ccccc3)c2=O)cc1 (stereo not drawn) do in these assays?
FUS suppressor: inconclusive; PTHR1 agonist: -6.9%; TDP-43 yeast inh: -16.8%; LDHA inh: -1.1; aSyn rescue: 12.5%; Abeta rescue: inactive

How did C=C(C=O)CC1CC(O)[C@]2(C)OC3CC4OC5C[C@]6(C)O[C@]7(C)CCC8OC9C[C@]%10(C)OC%11C(C)=CC(=O)OC%11CC%10OC9C[C@@H](C)C8OC7CC6O[C@]5(C)CC5OC5C4OC3CC2O1 (stereo partly drawn) do in these assays?
FUS suppressor: inactive; PTHR1 agonist: -30.8%; TDP-43 yeast inh: 3.16µM*; LDHA inh: -2.9; aSyn rescue: 5.0%; Abeta rescue: inactive

What do the screens show for `CCN(CC)C(=O)c1ccc(NC(=O)c2cc3cc(F)ccc3[nH]2)cc1`?
LDHA inh: -5.5

Results for Cc1nc2cc([N+](=O)[O-])ccc2c(=O)n1-c1ccccc1[N+](=O)[O-] ?
FUS suppressor: inactive; PTHR1 agonist: -25.9%; TDP-43 yeast inh: 15.8µM*; LDHA inh: -1.0; aSyn rescue: 12.0%; Abeta rescue: inactive

How did CC(C(=O)NCc1cccs1)N1CC=C(c2ccccc2)CC1 (stereo not drawn) do in these assays?
LDHA inh: 1.1

What do the screens show for `COC(=O)C1=C(c2ccc(OC(F)(F)F)cc2)C[C@@H]2CC[C@H]1N2C(=O)NCc1ccc(F)cc1`?
FUS suppressor: inactive; PTHR1 agonist: -12.1%; TDP-43 yeast inh: 12.6µM*; LDHA inh: 2.3; aSyn rescue: 12.4%; Abeta rescue: inactive

How did Nc1c(C(=O)OC2CCCCC2)c2nc3ccccc3nc2n1CC1CCCO1 (stereo not drawn) do in these assays?
FUS suppressor: inactive; PTHR1 agonist: inactive; TDP-43 yeast inh: 28.2µM*; LDHA inh: -9.1; aSyn rescue: 2.5%; Abeta rescue: inactive

How did O=P(Nc1cccc(F)c1)(Oc1ccccc1F)Oc1ccccc1F do in these assays?
FUS suppressor: inactive; PTHR1 agonist: inactive; TDP-43 yeast inh: 27.9%; LDHA inh: 0.2; aSyn rescue: 17.8µM*; Abeta rescue: inconclusive

Results for c1ccc(-c2ccc(C(c3ccccc3)n3ccnc3)cc2)cc1 (stereo not drawn) ?
FUS suppressor: inactive; PTHR1 agonist: -38.3%; TDP-43 yeast inh: 6.31µM*; LDHA inh: 0.7; aSyn rescue: inconclusive; Abeta rescue: inactive

What do the screens show for `CCC(=NCCCn1ccnc1)c1c(O)n(Cc2ccccc2)c(=O)[nH]c1=O`?
FUS suppressor: inactive; PTHR1 agonist: 14.4%[57.5 µM]; TDP-43 yeast inh: 31.6µM*; LDHA inh: 4.4; aSyn rescue: -2.1%; Abeta rescue: inactive

What do the screens show for `O=C(NC1CCS(=O)(=O)C1)c1cn(Cc2ccccc2)c2ccccc12` (stereo not drawn)?
LDHA inh: -2.9

What do the screens show for `NCC(=O)c1ccc2ccccc2c1`?
LDHA inh: 0.3; aSyn rescue: -1.9%

Results for O=C(CNC12CC3CC(CC(C3)C1)C2)c1ccc(Cl)cc1 ?
LDHA inh: -80.8*

What do the screens show for `CCOc1ccc(Cn2c(=O)oc3ccc(C)cc32)cc1OC`?
FUS suppressor: inactive; PTHR1 agonist: -34.5%; TDP-43 yeast inh: 17.0%; LDHA inh: -10.8; aSyn rescue: 3.6%; Abeta rescue: inactive

What do the screens show for `S=P(c1ccccc1)(c1ccccc1)c1cnc2ccccn12`?
FUS suppressor: 22.4µM*; LDHA inh: 4.6

How did CC12CN3CC(C)(C[N+](C)(C3)C1)C2=O do in these assays?
LDHA inh: -0.5

Results for Cc1ccc(Cn2nnnc2CN2CCC(n3nnc4cc(C)ccc43)CC2)cc1 ?
FUS suppressor: inactive; PTHR1 agonist: inactive; TDP-43 yeast inh: 20µM*; LDHA inh: 0.4; aSyn rescue: 2.1%; Abeta rescue: inactive

What do the screens show for `Cc1ccccc1-c1ccc2n1Cc1cnnn1-c1ccccc1-2`?
FUS suppressor: inactive; PTHR1 agonist: -15.9%; TDP-43 yeast inh: 12.6µM*; LDHA inh: 2.6; aSyn rescue: 5.0%; Abeta rescue: inactive

Results for Cc1noc(C)c1COc1ccc(CC(=O)N(CCC#N)CCN2CCOCC2)cc1 ?
LDHA inh: -4.8

Results for O=C(COc1ccc(Cl)cc1)N1CCN(Cc2ccccc2)CC1 ?
FUS suppressor: inactive; PTHR1 agonist: -22.7%; TDP-43 yeast inh: -10.3%; LDHA inh: -2.6; aSyn rescue: 2.3%; Abeta rescue: inactive

What do the screens show for `COc1cccc(CNCCc2cccc(F)c2)c1`?
LDHA inh: -6.1

What do the screens show for `C[N+](C)(C)CC1CCCC(C[N+](C)(C)C)C1=O` (stereo not drawn)?
PTHR1 agonist: -35.1%; TDP-43 yeast inh: 20.2%; LDHA inh: -41.0*; aSyn rescue: -0.1%; Abeta rescue: inactive

How did O=C1NC(=O)C(=Cc2ccccc2OCCOc2ccc([N+](=O)[O-])cc2)C(=O)N1 do in these assays?
FUS suppressor: inactive; PTHR1 agonist: -36.4%; TDP-43 yeast inh: -73.3%; LDHA inh: -80.5*; aSyn rescue: -17.7%; Abeta rescue: inactive

Results for CC(C)C1c2cccn2-c2ccccc2CN1C(=O)Nc1ccccc1F (stereo not drawn) ?
LDHA inh: 0.7

How did Nc1ccc2cc(Br)ccc2c1 do in these assays?
FUS suppressor: inactive; PTHR1 agonist: -12.0%; TDP-43 yeast inh: 35.5µM*; LDHA inh: 4.9; aSyn rescue: 8.0%; Abeta rescue: inactive

Results for Clc1ccc(Cl)c(-c2ccc(CNC3CN4CCC3CC4)o2)c1 (stereo not drawn) ?
LDHA inh: 14.6

How did CCn1nc(/C=C/c2ccccc2)nc2c(=O)n(C)c(=O)nc1-2 do in these assays?
FUS suppressor: inactive; PTHR1 agonist: -31.5%; TDP-43 yeast inh: 3.16µM*; LDHA inh: 50.4; aSyn rescue: -92.4%; Abeta rescue: inactive
